Sampled rows, rich in hits. Any-hit rate of the full collection: about 2.1%.
TDP43 rescue: rescues yeast growth from TDP-43 toxicity; TDP-43 expressing yeast growth rescue, BacTiter-Glo, 24 h; Potency, µM (highest dose often 46.1 µM), usual class: activators; actives 1.8% (n = 410,000); AID 652104; further: nearly all actives have a fitted effect of over 50% in size
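Yeast cells expressing TDP-43 under galactose induction are exposed to compounds for 24 hr at 30 deg C. BacTiter-Glo luminescence measures growth, so protective compounds score as activators.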
Abeta rescue: restores growth of yeast expressing A-beta42 peptide; Potency, µM (highest dose often 46.1 µM), actives largely listed as activators; AID 1347071; yeast expressing A-beta42, growth rescue, OD600, 48 h; response scale: 0% DMSO, 100% iron-clioquinol control; actives 0.063% (n = 410,000); further: nearly all actives have a fitted effect of over 55% in size
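Growth rescue measured by 600 nm absorbance after 48 h yeast culture at 30 C with compound. Values normalized between DMSO and an equimolar ferric chloride plus clioquinol control.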
aSyn yeast inh: alpha-synuclein toxicity inhibition in yeast; Yeast expressing alpha-synuclein, growth rescue, BacTiter-Glo, 24 h; Potency, µM (doses to about 46.1 µM), usual class: activators; actives 0.14% (n = 370,000); AID 652106; further: nearly all actives have a fitted effect of over 65% in size
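Rescue of yeast growth: cells expressing toxic alpha-synuclein, induced in galactose at OD600 0.02, incubated with compound 24 h at 30 C. ATP luminescence quantified growth; inhibitors of toxicity appear as activators.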
FUS suppressor: FUS proteinopathy suppression in yeast; S. cerevisiae FUS-expressing, growth rescue, OD600, 24 h; Potency, µM (titrated, usually from 76.6 µM), actives largely listed as activators; actives 0.24% (n = 390,000); further: nearly all actives have a fitted effect of over 55% in size
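Galactose (2%) drives FUS expression in yeast precultured in raffinose; seeding density OD 0.005. Test compounds incubated 24hr at 30C and 99% humidity before absorbance at 600 nm was measured.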
Hits are given with their value; [ ] = another dose, or the depositor's remark. The call rests on the fitted dose curve; in most records, active means well fitted curve in the direction sought with a large enough effect; inconclusive means small, poorly fitted or top-dose-only effect, or another doubt; inactive means no such curve, though single readings can be large; an effect the other way counts as inactive or inconclusive.

What do the screens show for `CCn1cc(C(=O)OCC(=O)c2cc(C)n(-c3ccc(OC(F)F)cc3)c2C)c(=O)c2ccc(C)nc21`?
TDP43 rescue: 12.6µM; Abeta rescue: inactive; aSyn yeast inh: inactive

Results for O=C(Nc1ccnn1C1CCN(CCCc2ccccc2)CC1)c1ccccc1Cl ?
TDP43 rescue: inactive; Abeta rescue: inactive; aSyn yeast inh: inactive

Results for N#Cc1cccc(NC(=O)O[C@@H]2CC[C@@]34CCCN3C(=O)CCC[C@H]4C2)c1 ?
FUS suppressor: inactive

Results for COc1nnc(-c2ccc(N3CCCCC3)c(NC(C)=O)c2)c2ccccc12 ?
TDP43 rescue: 22.4µM; Abeta rescue: inactive; aSyn yeast inh: inactive; FUS suppressor: inactive

Results for Cc1cc2ncn(/N=C/c3ccc([N+](=O)[O-])s3)c2cc1C ?
TDP43 rescue: 13µM; Abeta rescue: inactive; aSyn yeast inh: inactive

How did COc1cccc(-c2nc(SCC(=O)Nc3ccc4c(c3)OCO4)c(-c3ccccc3)[nH]2)c1 do in these assays?
TDP43 rescue: 22.4µM; Abeta rescue: inactive; FUS suppressor: inconclusive

What do the screens show for `O=S(=O)(N[C@@H]1CCCC[C@H]1N1CCOCC1)c1ccc(Cl)cc1`?
FUS suppressor: inactive

Results for O=C(OCn1nnc2ccccc2c1=O)c1ccc2ncsc2c1 ?
TDP43 rescue: 11µM; Abeta rescue: inactive; aSyn yeast inh: inconclusive; FUS suppressor: inactive

What do the screens show for `CC(=O)N1N=C(c2cccc([N+](=O)[O-])c2)OC1c1ccccc1Cl` (stereo not drawn)?
TDP43 rescue: 22.4µM; Abeta rescue: inactive; aSyn yeast inh: inactive; FUS suppressor: inactive

What do the screens show for `NC(=O)c1ccsc1NC(=O)CSc1n[nH]c(N)n1`?
TDP43 rescue: inactive; Abeta rescue: inactive; aSyn yeast inh: inactive; FUS suppressor: inactive

What do the screens show for `Brc1ccc(CSc2nnc(-c3cnccn3)n2Cc2ccco2)cc1`?
TDP43 rescue: 35µM; Abeta rescue: inactive; aSyn yeast inh: inactive

How did CCCCN(C)c1ncnc2c1cnn2-c1cccc(Cl)c1 do in these assays?
TDP43 rescue: 13µM; Abeta rescue: inactive; FUS suppressor: inactive

How did O=C(Nc1ccc(Cl)c(C(F)(F)F)c1)N1CCCC(O)C1 (stereo not drawn) do in these assays?
TDP43 rescue: inactive; Abeta rescue: inactive; aSyn yeast inh: inactive; FUS suppressor: inactive

How did O=C(CN1C(=O)NC2(CCCCCC2)C1=O)NCc1ccc(Cl)cc1 do in these assays?
TDP43 rescue: inactive; Abeta rescue: inactive; aSyn yeast inh: inactive; FUS suppressor: inactive

Results for COc1cc(C(O)c2nc(/C=C/c3ccccc3)cs2)ccc1F (stereo not drawn) ?
TDP43 rescue: 22.4µM; Abeta rescue: inactive; aSyn yeast inh: inactive; FUS suppressor: inactive

What do the screens show for `CCOc1ccc(N2C(=O)/C(=C\c3ccccc3OC)S(=O)(=O)C2c2cccc([N+](=O)[O-])c2)cc1` (stereo not drawn)?
TDP43 rescue: 11µM; Abeta rescue: inactive; aSyn yeast inh: inactive; FUS suppressor: inactive

What do the screens show for `C1=Nc2ccccc2/C1=C/c1c[nH]c2ccccc12`?
aSyn yeast inh: inactive

What do the screens show for `COc1ccc(CNC(=S)OC2CCC23CCC(c2ccccc2)CC3)cc1` (stereo not drawn)?
FUS suppressor: inactive

How did COc1ccc(CNc2oc(COc3ccc(Cl)cc3)nc2C#N)cc1 do in these assays?
TDP43 rescue: inconclusive; Abeta rescue: inactive; aSyn yeast inh: inactive

What do the screens show for `COc1cc(/C=C(\C#N)C(N)=O)ccc1OS(=O)(=O)c1ccc(C)cc1`?
TDP43 rescue: 18µM; Abeta rescue: inactive; aSyn yeast inh: inactive; FUS suppressor: inactive

How did O=C(c1ccc(F)cc1)N1c2ncnn2C2(CCCCC2)[C@@H]2CCCC[C@@H]21 do in these assays?
TDP43 rescue: inconclusive; Abeta rescue: inactive; FUS suppressor: inactive

What do the screens show for `Cc1cccc(/C=C/c2onc(C)c2[N+](=O)[O-])n1`?
TDP43 rescue: 13µM; Abeta rescue: inactive; aSyn yeast inh: inconclusive; FUS suppressor: inactive

How did CCOC(=O)C1CCN(C(=O)c2oc3ccc4c(c3c2C)C(O)CC2(CCCCC2)O4)CC1 (stereo not drawn) do in these assays?
TDP43 rescue: 25µM; Abeta rescue: inactive; aSyn yeast inh: inactive; FUS suppressor: inconclusive

How did CSc1nn(Cc2cccc(Cl)c2)c(N(C(C)=O)C(C)=O)c1S(=O)(=O)c1ccccc1 do in these assays?
TDP43 rescue: 11.2µM; Abeta rescue: inactive; FUS suppressor: inactive

How did O=c1onc(-c2ccc(Cl)cc2)n1Cc1ccc(F)cc1 do in these assays?
TDP43 rescue: 18µM; Abeta rescue: inactive; aSyn yeast inh: inactive

How did CC(C)c1cnc2c(c1SCC(=O)Nc1cccc([N+](=O)[O-])c1)c(=O)n(C)c(=O)n2C do in these assays?
TDP43 rescue: 11.2µM; Abeta rescue: inactive; FUS suppressor: inactive

Results for COc1ccc2oc(C(=O)OCC(=O)N(C)C3CCCCC3)c(C)c2c1 ?
TDP43 rescue: inactive; Abeta rescue: inactive; aSyn yeast inh: inactive; FUS suppressor: inactive

How did Cc1ccc(-c2nc(CS(=O)CC(=O)N3CCN(c4cccc(Cl)c4)CC3)c(C)o2)cc1 (stereo not drawn) do in these assays?
TDP43 rescue: 32µM; Abeta rescue: inactive; FUS suppressor: inconclusive

What do the screens show for `O=C(c1ccco1)N1CCN(c2c([N+](=O)[O-])nn(-c3ccc(Cl)cc3)[n+]2[O-])CC1`?
TDP43 rescue: inactive; Abeta rescue: inactive; aSyn yeast inh: inactive; FUS suppressor: inactive

Results for O=C(CCCn1c2ccccc2c(=O)c2ccccc21)Nc1cccc(Cl)c1 ?
TDP43 rescue: 35.5µM; Abeta rescue: inactive; FUS suppressor: inconclusive

How did O=C1c2ccccc2C(=O)N1c1ccccc1 do in these assays?
TDP43 rescue: inactive; Abeta rescue: inactive; aSyn yeast inh: inactive; FUS suppressor: inactive

What do the screens show for `COc1cccc(C2Nc3ccccc3C(=O)N2Cc2ccccc2)c1` (stereo not drawn)?
TDP43 rescue: inactive; Abeta rescue: inactive; aSyn yeast inh: inactive; FUS suppressor: inactive

Results for CC(C)c1ccc(OCC(=O)NNC(=S)NC(=O)c2ccco2)c(Br)c1 ?
TDP43 rescue: 10µM; Abeta rescue: inactive; aSyn yeast inh: inactive; FUS suppressor: inactive

Results for Cc1ccc(C)c(OCCC(=O)OCC(=O)NCCc2ccc(S(N)(=O)=O)cc2)c1 ?
TDP43 rescue: inactive; Abeta rescue: inactive; aSyn yeast inh: inactive; FUS suppressor: inactive

How did COc1ccc2c(c1)CC/C(=C/c1ccncc1)C2=O do in these assays?
TDP43 rescue: inactive; Abeta rescue: inactive; aSyn yeast inh: inactive; FUS suppressor: inactive

Results for Cc1cccc(Cc2cnc(N3C(=N)SC(C)C3=O)s2)c1 (stereo not drawn) ?
TDP43 rescue: 22µM; Abeta rescue: inconclusive; aSyn yeast inh: 10µM; FUS suppressor: inactive

What do the screens show for `O=C(COC(=O)C1CCN(c2ccc(C(F)(F)F)cn2)CC1)NCc1cccc(Cl)c1`?
TDP43 rescue: inconclusive; Abeta rescue: inactive; aSyn yeast inh: inactive; FUS suppressor: inactive

What do the screens show for `COC(=O)c1cccc(CN2C(=O)SC(Nc3ccc(Br)cc3)C2=O)c1` (stereo not drawn)?
TDP43 rescue: 16µM; Abeta rescue: inactive; FUS suppressor: inconclusive

How did CCc1cccc(NC(=O)Cn2nc(-c3cc(C)ccc3C)ccc2=O)c1 do in these assays?
TDP43 rescue: 28µM; Abeta rescue: inconclusive; FUS suppressor: inconclusive
